In PubChem BioAssay (NCI):
This is part of a sample that, as a whole, favours compounds with a hit. Of some 83,000 tested, about 20% had one in any assay.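 Compound tested at a single concentration for 48 hours in 96-well plates; a percent growth value below 10 was scored as active.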 A number with no mark means an inactive call. Activity calls are given as the source filed them.

Tests used:
Assay in all cases: NCI-60 one-dose screen, 48 h (100 = growth as untreated, 0 = no growth, -100 = all killed)
Conditions in all cases: 10 µM unless noted
HCT-15 colon = test system: HCT-15 colon
HT29 colon = test system: HT29 colon
SNB-75 CNS = test system: SNB-75 CNS
SNB-19 CNS = test system: SNB-19 CNS
U251 CNS = test system: U251 CNS
PC-3 prostate = test system: PC-3 prostate
UACC-62 melanoma = test system: UACC-62 melanoma
LOX IMVI melanoma = test system: LOX IMVI melanoma
SK-MEL-28 melanoma = test system: SK-MEL-28 melanoma
SK-MEL-2 melanoma = test system: SK-MEL-2 melanoma
EKVX NSCLC = test system: EKVX NSCLC
SN12C renal = test system: SN12C renal
UO-31 renal = test system: UO-31 renal
TK-10 renal = test system: TK-10 renal
CAKI-1 renal = test system: CAKI-1 renal
A498 renal = test system: A498 renal
CCRF-CEM leukemia = test system: CCRF-CEM leukemia
MOLT-4 leukemia = test system: MOLT-4 leukemia
ACHN renal = test system: ACHN renal

SMILES: O=C1C=C(O)C(=O)C(CC2=C(O)C(=O)C=C(O)C2=O)=C1O
- growth (HCT-15 colon): 105%
- growth (HT29 colon): 107%
- growth (SNB-75 CNS): 83.5%
- growth (SNB-19 CNS): 112%
- growth (U251 CNS): 102%
- growth (PC-3 prostate): 95.2%
- growth (UACC-62 melanoma): 103%
- growth (LOX IMVI melanoma): 89.9%
- growth (SK-MEL-28 melanoma): 110%
- growth (SK-MEL-2 melanoma): 104%
- growth (EKVX NSCLC): 102%
- growth (SN12C renal): 97.8%
- growth (UO-31 renal): 94.6%
- growth (TK-10 renal): 106%
- growth (CAKI-1 renal): 104%
- growth (A498 renal): 86.6%
- growth (CCRF-CEM leukemia): 115%
- growth (MOLT-4 leukemia): 104%

SMILES: CCCCCCN(CCCCCC)CCC(O)c1ccc2ccccc2c1 (stereo not drawn)
- growth (HCT-15 colon): 48.1%
- growth (HT29 colon): 27.7%
- growth (SNB-75 CNS): 68.2%
- growth (SNB-19 CNS): 78.5%
- growth (U251 CNS): 62.7%
- growth (PC-3 prostate): 48.6%
- growth (UACC-62 melanoma): 77.3%
- growth (LOX IMVI melanoma): 40.5%
- growth (SK-MEL-28 melanoma): 88.1%
- growth (SK-MEL-2 melanoma): 86.1%
- growth (EKVX NSCLC): 71%
- growth (SN12C renal): 58.6%
- growth (UO-31 renal): 38.4%
- growth (TK-10 renal): 72%
- growth (CAKI-1 renal): 53%
- growth (A498 renal): 48.3%
- growth (CCRF-CEM leukemia): 41.8%
- growth (MOLT-4 leukemia): 45.7%

SMILES: CNc1ccc(-c2cc(=O)oc3ccc(Cl)cc23)cc1
- growth (HCT-15 colon): 14.9%
- growth (HT29 colon): -2.77% (active)
- growth (SNB-75 CNS): 40.9%
- growth (SNB-19 CNS): 22.7%
- growth (U251 CNS): 8.91% (active)
- growth (PC-3 prostate): 12.8%
- growth (UACC-62 melanoma): 31.7%
- growth (LOX IMVI melanoma): 24.1%
- growth (SK-MEL-28 melanoma): 58.5%
- growth (SK-MEL-2 melanoma): 33.7%
- growth (EKVX NSCLC): 40.1%
- growth (UO-31 renal): 47.7%
- growth (TK-10 renal): 50%
- growth (ACHN renal): 37%
- growth (CAKI-1 renal): 34.4%
- growth (A498 renal): -3.47% (active)
- growth (CCRF-CEM leukemia): 14.4%
- growth (MOLT-4 leukemia): 11.3%

SMILES: COc1ccc(SC2c3ccc(C)cc3Oc3nc(N)c(C#N)c(N)c32)cc1 (stereo not drawn)
- growth (HCT-15 colon): -79.9% (active)
- growth (HT29 colon): -65.1% (active)
- growth (SNB-75 CNS): -45.5% (active)
- growth (SNB-19 CNS): -69.3% (active)
- growth (U251 CNS): -93.3% (active)
- growth (PC-3 prostate): -67.9% (active)
- growth (UACC-62 melanoma): -46.2% (active)
- growth (LOX IMVI melanoma): -94.3% (active)
- growth (SK-MEL-28 melanoma): -82.3% (active)
- growth (SK-MEL-2 melanoma): -59.8% (active)
- growth (EKVX NSCLC): -10.8% (active)
- growth (SN12C renal): -94.3% (active)
- growth (UO-31 renal): -95.9% (active)
- growth (TK-10 renal): -97.9% (active)
- growth (ACHN renal): -98.1% (active)
- growth (A498 renal): 28.7%
- growth (CCRF-CEM leukemia): -33.5% (active)
- growth (MOLT-4 leukemia): -24.7% (active)

SMILES: O=C(C(=O)c1ccc2c(c1)OCO2)c1ccc2c(c1)OCO2
- growth (HCT-15 colon): 110%
- growth (HT29 colon): 103%
- growth (SNB-75 CNS): 90.3%
- growth (SNB-19 CNS): 104%
- growth (U251 CNS): 103%
- growth (PC-3 prostate): 100%
- growth (UACC-62 melanoma): 105%
- growth (LOX IMVI melanoma): 106%
- growth (SK-MEL-28 melanoma): 110%
- growth (SK-MEL-2 melanoma): 112%
- growth (EKVX NSCLC): 124%
- growth (SN12C renal): 107%
- growth (UO-31 renal): 100%
- growth (TK-10 renal): 105%
- growth (CAKI-1 renal): 107%
- growth (A498 renal): 98.1%
- growth (CCRF-CEM leukemia): 95.6%
- growth (MOLT-4 leukemia): 117%

SMILES: CN(C)c1ccc(N=Nc2ccc(Br)cn2)c(O)c1
- growth (HCT-15 colon): 28.3%
- growth (HT29 colon): 21.9%
- growth (SNB-75 CNS): 39.1%
- growth (SNB-19 CNS): 19.6%
- growth (U251 CNS): 11.4%
- growth (PC-3 prostate): 33.3%
- growth (UACC-62 melanoma): -45.3% (active)
- growth (LOX IMVI melanoma): 6.61% (active)
- growth (SK-MEL-28 melanoma): 29.9%
- growth (SK-MEL-2 melanoma): 18.8%
- growth (EKVX NSCLC): 14.3%
- growth (SN12C renal): 12.3%
- growth (UO-31 renal): 3.75% (active)
- growth (TK-10 renal): 33.9%
- growth (ACHN renal): 7.81% (active)
- growth (A498 renal): 53.9%
- growth (CCRF-CEM leukemia): -0.72% (active)
- growth (MOLT-4 leukemia): 1.73% (active)

SMILES: O=c1cc(CSc2nnc(SCc3cc(=O)oc4c3ccc3ccccc34)o2)c2ccc3ccccc3c2o1
- growth (HCT-15 colon): 104%
- growth (HT29 colon): 97%
- growth (SNB-75 CNS): 93%
- growth (SNB-19 CNS): 107%
- growth (U251 CNS): 97.2%
- growth (PC-3 prostate): 89.9%
- growth (UACC-62 melanoma): 99.6%
- growth (LOX IMVI melanoma): 88.7%
- growth (SK-MEL-28 melanoma): 109%
- growth (SK-MEL-2 melanoma): 87.8%
- growth (EKVX NSCLC): 94.7%
- growth (UO-31 renal): 81.2%
- growth (TK-10 renal): 98.8%
- growth (ACHN renal): 102%
- growth (CAKI-1 renal): 97.4%
- growth (A498 renal): 98.9%
- growth (CCRF-CEM leukemia): 105%
- growth (MOLT-4 leukemia): 98%

SMILES: CC1=C[C@H]2c3c(c(O)c(O)c4oc5c(C)cccc5c(=O)c34)[C@H](c3cc(O)c(O)c4oc5c(C)cccc5c(=O)c34)[C@H]2C(C)(C)C1
- growth (HCT-15 colon): 12.5%
- growth (HT29 colon): 21%
- growth (SNB-75 CNS): -25.7% (active)
- growth (SNB-19 CNS): 15.2%
- growth (U251 CNS): 11.3%
- growth (PC-3 prostate): 10.1%
- growth (UACC-62 melanoma): -43% (active)
- growth (LOX IMVI melanoma): -85.8% (active)
- growth (SK-MEL-28 melanoma): 26.6%
- growth (SK-MEL-2 melanoma): 20.9%
- growth (EKVX NSCLC): 23.5%
- growth (SN12C renal): 10.6%
- growth (UO-31 renal): -27.2% (active)
- growth (TK-10 renal): 31.2%
- growth (ACHN renal): 12.2%
- growth (CCRF-CEM leukemia): 10.8%
- growth (MOLT-4 leukemia): 3.99% (active)
